PubChem BioAssay (NCI)
Values joined by “and” are separate entries in the source; they are usually repeats but may differ in a detail not shown here. Equal values may be shown once. Compounds without any hit were thinned out: in the full panel of roughly 83,000, 20% have a hit.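 Values shown are percent growth following 48 h exposure of cells in 96-well plates to a single concentration of compound; below 10 was considered active.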 Unmarked numbers belong to inactive results. Active and inactive are the calls of the source.

What follows are compounds tested on MDA-MB-468 breast (assay: NCI-60 one-dose screen, 48 h (100 = growth as untreated, 0 = no growth, -100 = all killed)). Settings: 10 µM unless noted.

Structure (SMILES) | growth
COC(=O)c1ccc(C)cc1 | 105%
COc1cccc(-c2nc3occn3c2-c2ccnc(NCCNS(=O)(=O)c3cccc4ccccc34)n2)c1 | 98.1%
CCN(CC)CCOc1ccc2c(c1O)C(=O)c1ccccc1C2=O | 80.3%
COC(=O)c1c2c(c(C)[n+]([O-])c1C)C(=O)C=CC2=O | -33% (active)
C=CC1(C)C(O[Si](C)(C)C(C)(C)C)CC2C3OC(=O)NC31c1cccc3c1[C@H](C(=O)N3C)C2(C)C (stereo not given in full) | 31.3%
O=C(Nc1ccc(-n2cc(-c3ccncc3)c(-c3ccc(Cl)c(O)c3)n2)cc1)c1ccc(Cl)c(C(F)(F)F)c1 | -12% (active)
S=C(c1ccc2c(c1)OCO2)N1CCN(c2cccc(Cl)c2)CC1 | 6.42% (active)
Cc1cc(C)n(Cc2cc(C(C)(C)C)cc(C(C)(C)C)c2)c(=O)c1C#N | 97.4%
CCOC(=O)C1=C(C)NC(SCc2nnc(-c3ccc(Cl)cc3)o2)=NC1c1ccc(Br)cc1 (stereo not given) | 58.2%
CCOC(=O)C(C(=O)OCC)C(c1ccccc1)N1CCN(c2ccccc2)CC1 (stereo not given) | 108% and 103%
N[C@H](CS)C(=O)O | 93.1%
CNC(=O)c1cc(Oc2ccc3nc(NC(=O)c4cccc(OC(F)(F)F)c4)sc3c2)ccn1 | 46%
Nc1cc2c(cc1C(=O)c1cccc(F)c1)OCCO2 | 93.8%
Nc1ccccc1NC(=O)CCCCCCC(=O)Nc1ccc2c(c1)/C(=C/c1ccc[nH]1)C(=O)N2 | 32.9%
CC(C)c1c(C(=O)Nc2ccccc2)c(-c2ccccc2)c(-c2ccc(F)cc2)n1CC[C@@H]1CC=CC(=O)O1 | -48.3% (active)
O=C(c1nc2ccccc2[nH]1)C1[C@@H](c2cccc(O)c2)C2CC3CCCCC3N2[C@@]12C(=O)Nc1cc(Cl)ccc12 (stereo not given in full) | 32.5%
O=C1CCC/C=C\C[C@H]2C=CC(=O)/C2=C/C[C@H](C/C=C\CC(F)(F)F)O1 | -46.5% (active)
CC(O)C(F)(F)C(F)(F)C(F)(F)F (stereo not given) | 96.4%
Nc1nc(N)c2c(n1)NC(c1cccc(Nc3ccnc4cc(C(F)(F)F)ccc34)c1)CC(c1ccc3c(c1)OCO3)=N2 (stereo not given) | 58%
O=[N+]([O-])c1ccc(SSc2ccc([N+](=O)[O-])cc2Cl)c(Cl)c1 | 74.6%

Structure (SMILES) | growth
O=C1c2cccnc2-c2ncccc21 | 100% [100 µM]
O=C(O)CN(CCN(CC(=O)O)CC(=O)O)CCN(CC(=O)O)CC(=O)O | 22% and 94.6% and 89.3%
COc1ccc(/C=N/NC(=O)c2c(N)nn(C)c2Nc2ccccc2)cc1Oc1ccccc1 | 66.6%
COc1ccc(C(=O)c2ccc(C)cc2)c(OC)c1OC | 20.5%
COc1ccc2nc3cc(Cl)ccc3c(N3CCN(c4ccnc(N5CCOCC5)n4)CC3)c2c1 | -54.8% (active)
c1ccc2c(NCCCN3CCN(CCCNc4c5ccccc5nc5ccccc45)CC3)c3ccccc3nc2c1 | -73.2% [100 µM] (active)
CC(C)(C)OC(=O)N1Cc2cc3ccccc3nc2C1CO (stereo not given) | 71.7%
C1=C(c2ccccc2)c2ccccc2C1 | 100%
COc1cc(/C=C2\CCCC3=C2NC(N)=NC3c2cc(OC)c(OC)c(OC)c2)cc(OC)c1OC (stereo not given) | -70.9% (active)
COc1cccc(/C=N/N=C(N)N)c1 | 90%
COc1ccc(Cn2cc3c(c2-c2cc(OC)c(OC)c(OC)c2)CCc2cnoc2-3)cc1[N+](=O)[O-] | -1.72% (active)
O=C1C(N2CCOCC2)=C(I)C(=O)c2ncccc21 | 42%
C=CC(=O)N1CC2(CC(n3nc(-c4ccc(Oc5ccccc5)cc4)c4c(N)ncnc43)C2)C1 | -8.12% (active)
C#Cc1ccc(-n2c(/C=C/c3ccc4ccccc4n3)nc3ncccc3c2=O)cc1 | -68.1% (active)
O=C(O)c1cn(C2CC2)c2cc(N3CCN(C(=O)Nc4nc(-c5ccc(Cl)cc5)cs4)CC3)c(F)cc2c1=O | 9.76% (active)
Cc1[nH]c(-c2nc3ccccc3[nH]2)c(C)c1C(=O)N1CCOCC1 | 91.6%
COc1cc(/C=C/c2cc(/C=C/c3ccc(O)c(OC)c3)n(-c3ccc(Cl)cc3)c(=O)n2)ccc1O | 76.4%
CCn1c(SCC(=O)Nc2cccc(C(=O)/C=C/c3cc(OC)c(OC)c(OC)c3)c2)nc2ccccc2c1=O | 31.8%
COC(=O)Nc1ccc(NC(=O)OC)cc1 | 97.3%
C/C(CC(C)C)=N/NC(N)=S | 7.03% (active)
